FXN GAA850 act – increases GAA850 frataxin promoter reporter activity. AID 540364. HEK293 lucGAA850 FXN promoter luciferase reporter, 24 h; percent of 10 µM SAHA response. activation, % at 6 µM. 0.56% of 360,000 active;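 active = activation above the average of all compounds screened plus 3 SD, cutoff fixed separately per campaign, cut at about 7.5% in these data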;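 note: 0% = DMSO wells and 100% = 10 µM SAHA wells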
HSF1 activator – increases HSF-1 driven luciferase reporter signal | activation, % at 9 µM | 1.7% of 300,000 active | NIH3T3-HGL HSF-1 luciferase reporter, MG132, 8 h; 100% = twice DMSO control signal;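 active = mean replicate activation of at least 50% with a set share of replicates each reaching 50%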;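 note: 0% = median of the neutral control wells and 100% = twice that signal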
AHR activator – activators of human aryl hydrocarbon receptor | P35869 | AHR-responsive luciferase reporter cells, luminescence | activation, % at 5 µM | 2.5% of 320,000 active | AID 2796; in the data active = activation above about 47%;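 note: 0% = vehicle wells and 100% = reference agonist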
Target sequence (P35869 whole entry, looked up): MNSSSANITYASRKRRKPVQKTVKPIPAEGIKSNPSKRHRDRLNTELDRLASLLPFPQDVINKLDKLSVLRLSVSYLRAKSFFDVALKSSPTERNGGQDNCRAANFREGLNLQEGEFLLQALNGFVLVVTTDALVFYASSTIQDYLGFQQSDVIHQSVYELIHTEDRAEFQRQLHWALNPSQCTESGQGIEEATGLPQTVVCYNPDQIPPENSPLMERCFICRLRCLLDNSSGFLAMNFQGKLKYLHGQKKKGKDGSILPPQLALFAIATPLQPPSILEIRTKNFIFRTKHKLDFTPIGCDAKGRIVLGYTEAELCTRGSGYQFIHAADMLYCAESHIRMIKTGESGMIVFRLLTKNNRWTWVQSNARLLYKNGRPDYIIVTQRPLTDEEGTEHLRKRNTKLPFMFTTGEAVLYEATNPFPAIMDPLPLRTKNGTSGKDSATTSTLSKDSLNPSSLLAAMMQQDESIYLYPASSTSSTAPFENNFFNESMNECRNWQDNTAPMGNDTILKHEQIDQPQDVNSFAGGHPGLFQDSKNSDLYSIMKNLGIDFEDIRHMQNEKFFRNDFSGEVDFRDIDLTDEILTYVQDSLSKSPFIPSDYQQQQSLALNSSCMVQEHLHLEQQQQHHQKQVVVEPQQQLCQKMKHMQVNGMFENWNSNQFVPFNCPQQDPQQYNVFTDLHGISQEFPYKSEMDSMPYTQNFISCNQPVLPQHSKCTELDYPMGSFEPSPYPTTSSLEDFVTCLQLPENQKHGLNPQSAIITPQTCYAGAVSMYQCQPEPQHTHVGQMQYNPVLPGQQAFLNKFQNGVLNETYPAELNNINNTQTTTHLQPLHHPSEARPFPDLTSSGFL
HSF1 inh – HSF1 inhibition | AID 2098 | NIH3T3-HGL HSE-luciferase, MG132-induced, luminescence 8 h; hits give low values | activity change, negative = inhibition, % at 7.5 µM (by protocol) | 0.77% of 300,000 active;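 active = more than half of replicate wells show activity change below -50%, luminescence cut by over half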;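 note: luciferase reports HSF-1 transcriptional activity via heat shock element; 0% = median of DMSO wells and -100% = zero luminescence signal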
GAA30 counter – counter-screen for GAA850 frataxin promoter activators: GAA30 promoter activation | shares compounds with FXN GAA850 act | HEK293 lucGAA30 FXN promoter luciferase, 24 h; DMSO = 0%, 5 µM ipriflavone = 100% | activation, % at 6 µM | 66% of 1,900 active | AID 588350;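 active = mean activation above the mean of solvent-only control wells plus 3 SD, cut at about 22% in these data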;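 note: counterscreen of GAA850 promoter hits where activity marks nonselective or luminescence artifacts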
GAA850 confirm – GAA850 FXN promoter activation confirmation; shares compounds with FXN GAA850 act; HEK293 lucGAA850 FXN promoter luciferase reporter, 24 h; 100% = activation by SAHA; activation, % at 6 µM; 86% of 1,900 active;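 active = mean activation above a set limit taken from the primary screen, cut at about 8% in these data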;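 note: 0% = DMSO wells and 100% = 10 µM SAHA wells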
An asterisk follows results filed as active; ? = inconclusive; / = no result given. A selection: hits, their analogues and other compounds. The true share with any hit is near 4.6%.

SMILES	FXN GAA850 act	HSF1 activator	AHR activator	HSF1 inh	GAA30 counter	GAA850 confirm
Cc1nc2nc(-c3ccccc3)nn2c(C)c1C	7.6*	33.0	43.3	15.8	115.2*	40.8*
O=C(/C=C/c1ccc2c(c1)OCO2)NCC1CCCO1 (stereo unspecified)	5.7	-1.2	16.4	0.5	/	/
CC1CCCN(C(=O)c2nn(C)c3c2CSc2ccccc2-3)C1 (stereo unspecified)	9.6*	-14.4	19.7	-10.7	30.0*	12.0*
CCOC(=O)C/C(=N\Nc1ncnc2ccccc12)c1ccccc1	8.3*	47.6	69.3*	23.7	83.8*	35.4*
Clc1ccc(/C=N/Nc2ncnc3nc[nH]c23)cc1	9.8*	26.9	65.9*	19.0	109.8*	49.8*
Brc1ccccc1OCCCn1cnc2ccccc21	8.7*	60.7*	-3.7	28.9	101.3*	36.2*
COc1ccc(NS(=O)(=O)c2cc(NC(=O)CNC(=O)c3cccc(OC)c3)ccc2C)cc1	7.9*	33.2	7.0	15.2	32.5*	17.6*
Cc1sc2nc3c4ccccc4c(NCc4ccco4)nn3c(=O)c2c1C	10.3*	/	-4.8	/	104.9*	30.0*
O=C(CN1C(=O)CCC1=O)Nc1nc(-c2cccs2)cs1	-1.3	10.5	3.2	2.0	/	/
c1ccc(CNc2ncnc3nc[nH]c23)nc1	2.1	-3.2	3.6	2.9	/	/
CCNc1nc(NCC)n2c(SCC(=O)Nc3ccc(NC(C)=O)cc3)nnc2n1	1.3	2.9	-1.9	3.4	/	/
O=C(N/N=C/c1ccc(OC2CSC2)cc1)c1ccccc1	8.1*	28.5	3.0	13.0	84.4*	47.2*
COc1cnn(-c2ccc(C)cc2)c(=O)c1SCc1ccccc1	7.9*	21.4	2.8	7.7	65.6*	24.8*
CCOC(=O)c1c(CN2CCN(C)CC2)n(-c2ccccc2)c2cc(Br)c(O)cc12	-1.8	-8.4	-0.3	3.0	/	/
NC(=O)C1CCN(c2nc(-c3ccc(Br)cc3)cs2)CC1	3.9	-6.3	44.5	-0.3	/	/
c1ccc(CNc2nc(N3CCOCC3)nc(N3CCOCC3)n2)cc1	1.4	-4.8	0.1	-5.1	/	/
O=C1CC(c2ccco2)Sc2nc3ccccc3n21 (stereo unspecified)	8.3*	4.9	19.7	2.2	84.3*	22.1*
CCOc1ccccc1NC(=O)c1ccc(NC(=O)C2CCCO2)cc1 (stereo unspecified)	-0.6	6.6	41.2	-3.0	/	/
COc1cc(/C=N/Nc2ncnc3sc4c(c23)CCC4)ccc1O	19.7*	-30.7	/	-13.0	67.4*	19.9*
COc1ccc(C(=O)N2CCCC(CCC(=O)N3CCN(c4ccccn4)CC3)C2)cc1 (stereo unspecified)	-0.4	0.2	-2.1	-2.4	/	/
CCn1cnc2cc(NCc3ccc(N(C)C)cc3)ccc21	-1.8	-44.0	0.1	-25.5	/	/
COc1ccccc1C(=O)NCCC(=O)NCCC12CC3CC(CC(C3)C1)C2	8.1*	-11.4	-1.8	3.6	20.7	13.9*
Nc1nc(-c2ccc(Br)cc2)cs1	4.0	22.6	8.6	-5.9	/	/
CC(C)c1nc2sc3c(NCc4ccco4)ncnc3c2c2c1COC(C)(C)C2	8.1*	5.7	-5.3	12.4	9.5	8.0*
CC(C)CCNc1nc2c(cc1C#N)COC(C)(C)C2	0.4	-14.4	2.3	1.5	/	/
Cc1ccccc1Oc1ccc2c(c1)[C@@H]1C[C@H](N(C)C(=O)NC3CCCCC3)[C@H]([C@H](C)O)C(=O)N1CC2	-11.8	/	/	/	/	/
C/C(=N\Nc1nc2ccccc2[nH]1)c1ccc(C)o1	8.4*	37.9	76.5*	15.1	120.7*	36.1*
Cc1ccc(NC(=O)NC(=S)NC(=O)c2ccccc2)cc1	8.2*	54.2*	2.8	23.0	55.9*	23.9*
Cc1ccc2nc(/C(C#N)=C\c3ccc([N+](=O)[O-])o3)[nH]c2c1	8.1*	-41.9	32.7	?	-52.1	-13.2

Source: PubChem BioAssay (several laboratories)
